Bioassay records from PubChem.
Calb FLC: affects C. albicans growth with fluconazole; C. albicans CaCi-2 (fluconazole-resistant clinical isolate) + fluconazole, Alamar Blue growth, 48 h; growth inhibition, % (concentration not given with the values); 300,000 tested, 0.57% active;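 active means growth inhibition above about 58% in most replicates, limit read from the data, passing the limit was not always enough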;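 further: all wells also contain fluconazole at 8 µg/ml as a sub-toxic cotreatment; 0% = median of DMSO wells and 100% = median of geldanamycin control wells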
SKKanGAS inh: inhibitors of SKKanGAS S. pyogenes growth in kanamycin (SK-promoter or general growth effect); 300,000 tested, 1.3% active; inhibition, % at 7.5 µM; AID 1662; BacTiter-Glo, 6 h;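 active means mean replicate score, as percent of positive control median, at least 50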;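 further: strain carries kanamycin resistance gene driven by streptokinase promoter and grows in 40 µg/ml kanamycin; loss of luminescence reflects streptokinase promoter inhibition or plain growth inhibition; 0% = median of DMSO wells and 100% = positive control at its reference dose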
CSC inhib: cancer stem cell inhibition; cancer stem cell-like cells viability, luminescence; inhibition, % at 7.5 µM; 300,000 tested, 1.1% active; AID 2717; in the data active means inhibition above about 75%; tested in HMLE shEcad cells
Mdm2 MdmX PPI: disrupts the human Mdm2-MdmX interaction. O15151+Q00987. SaOS-2 split-luciferase Mdm2/MdmX complementation, luminescence. inhibition, % at 8 µM. 330,000 tested, 3% active. AID 485346;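 active means inhibition of at least 50% at 8 µM in the primary screen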
MPTP block: blocks calcium-induced mitochondrial swelling; isolated mouse mitochondria, Ca2+ swelling absorbance, 30 min; inhibition, % at 10 µM; 360,000 tested, 1.4% active; AID 602449;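 active means inhibition of 50% or more, scaled per plate between neutral and stimulator controls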;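 further: 0% = DMSO wells given calcium and 100% = 1 mM EGTA wells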
Beta cell apopt: beta cell apoptosis inhibition; INS-1E cytokine-induced death, ATP luminescence, 48 h; percent of positive-control rescue, neutral wells zero; protection from apoptosis, % (concentration not given with the values); 300,000 tested, 0.8% active;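 active means Every replicate reaches about 75%, or at least half do and their mean reaches it too, limit read from the data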;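 further: 0% = cytokine-treated negative control wells and 100% = positive control rescue; higher means more ATP so stronger rescue from cytokine killing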
Mdm2-MdmX conf: confirmation of human Mdm2/MdmX interaction inhibitors | shares compounds with Mdm2 MdmX PPI | Mdm2-MdmX binding, luminescent assay | inhibition, % at 8 µM | 10,000 tested, 55% active | AID 489028; in the data active means inhibition above about 40%
FLuc counter: inhibits full-length luciferase, flagging false Mdm2/MdmX hits. shares compounds with Mdm2 MdmX PPI. SaOS-2 full-length luciferase counterscreen, luminescence. inhibition, % at 8 µM. 6,200 tested, 77% active. AID 504607;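 active means mean inhibition at 8 µM reaching about 37%, which flags the compound as non-specific, limit read from the data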;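 further: p53-null SaOS-2 cells with luciferase driven by a doxycycline-inducible promoter; compound on cells about two nights before reading with doxycycline added after day one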
* = called active by the depositor; . = no result shown. Hits are enriched below; roughly 5.4% of the tested compounds scored in any of these assays.

SMILES	Calb FLC	SKKanGAS inh	CSC inhib	Mdm2 MdmX PPI	MPTP block	Beta cell apopt	Mdm2-MdmX conf	FLuc counter
CCn1c(O)c(/C=N/NC(=O)c2ccccc2)c(=O)n(CC)c1=S	-14	-1	-4	41	3	-8	.	.
Cc1ncc2n1-c1ccc(Cl)cc1C(c1ccccc1F)=NC2	.	.	.	51*	-2	.	14	.
CC(C)c1ccc(-n2c(O)c(/C=N/NC(=O)c3ccncc3)c(=O)[nH]c2=O)cc1	-16	1	0	-15	-5	2	.	.
O=C1N[C@H](Cc2ccccc2)C(=O)N2[C@@H]3[C@H](C[C@@H]12)c1ccccc1N3OOSc1ccccc1	-1	-1	-7	22	4	.	.	.
O=c1c2ccccc2nc(/C=C/c2ccc([N+](=O)[O-])o2)n1-c1ccc(O)cc1	98*	9	.	75*	0	.	85*	23
C=C(C)[C@@]12OC3(c4ccccc4)O[C@@H]1C1[C@@H]4O[C@]4(CO)[C@@H](O)[C@]4(O)C(=O)C(C)=C[C@H]4[C@@]1(O3)[C@H](C)[C@H]2OC(=O)/C=C/C=C/c1ccccc1 (some centres undefined)	-2	30	6	77*	2	3	12	.
C=C1C(O)[C@@H]2O[C@]3(CC[C@H](/C=C/C(C)[C@@H]4CC(C)=CC5(O[C@H](C[C@@](C)(O)C(=O)O)CCC5O)O4)O3)CC[C@H]2O[C@@H]1C(O)CC(C)[C@H]1OC2(CCCCO2)CCC1C (some centres undefined)	.	.	.	98*	.	85*	100*	0
CCOP(=O)(Cc1ccccc1)OCC	-10	1	-12	11	0	2	.	.
CC[C@H](C)[C@@H]1O[C@@]2(C=CC1C)CC1C[C@@H](CC=C(C)C(O[C@H]3CC(OC)C(O[C@H]4CC(OC)C(O)C(C)O4)C(C)O3)C(C)C=CC=C3CO[C@@H]4C(O)C(C)=C[C@@H](C(=O)O1)[C@]34O)O2 (some centres undefined)	.	.	103*	85*	.	17	15	.
O=C(Nc1ccc(Br)cc1)N1C[C@H]2C[C@@H](C1)c1cccc(=O)n1C2	-6	-5	-8	10	-3	.	.	.
CN1CCc2cc3c(c4c2C1Cc1ccccc1-4)OCO3 (centres undefined)	92*	4	18	59*	0	88*	52*	61*
COc1cc(/C=C/c2nc3ccccc3c(=O)n2-c2ccccc2O)ccc1O	13	27	-2	69*	2	-1	18	.
COc1ccc(NC(=O)[C@@H](NC(=O)N2C[C@H]3C[C@@H](C2)c2cccc(=O)n2C3)C(C)C)cc1	-2	-4	-6	6	0	-5	.	.
CC(=O)OC12COC1CC(O)C1(C)C(=O)C(O)C3=C(C)C(O)CC(O)(C(OC(=O)c4ccccc4)C21)C3(C)C (centres undefined)	.	.	.	.	0	.	.	.
COc1cc2c3cc1Oc1c(OC)c(OC)cc4c1[C@H](Cc1ccc(cc1)Oc1cc(ccc1O)C[C@H]3N(C)CC2)N(C)CC4	.	.	-4	97*	-2	17	57*	30
CN1CCN(Cc2ccc3ccccc3c2)CC1	1	0	-6	3	0	-7	.	.
O=C(c1cccc(Cl)c1)C1CCCN(Cc2cccc3cnccc23)C1 (centres undefined)	-22	-2	6	21	2	-1	.	.
COC(=O)C1=C(c2ccc(OC)c(OC)c2)C[C@@H]2CC[C@H]1N2C(=O)N1CCCC1	.	.	-2	29	-1	-3	.	.
COC(=O)C1=C(c2ccccc2OCc2ccccc2)C[C@@H]2CC[C@H]1N2C(=O)NCCN1CCOCC1	.	.	2	-22	-2	-7	.	.
CC12CCC3c4ccc(OP(=O)(N5CC5)N5CC5)cc4CCC3C1CCC2=O (centres undefined)	.	.	.	.	0	.	.	.
CC(=O)O[C@@]12CO[C@@H]1C[C@@H](O)[C@@]1(C)C(=O)[C@H](O)C3=C(C)[C@@H](OC(=O)[C@H](O)[C@@H](NC(=O)c4ccccc4)c4ccccc4)C[C@@](O)([C@@H](OC(=O)c4ccccc4)C12)C3(C)C (some centres undefined)	-3	12	-2	51*	-2	3	61*	48*
COc1ccc(C[C@H]2NC[C@H](O)[C@H]2OC(C)=O)cc1	.	0	79*	98*	0	51	98*	5
FC(F)(F)c1ccc2c(c1)N(CCCN1CCN(CCCl)CC1)c1ccccc1S2	-10	11	44	61*	14	4	23	.
Cc1cccc(-n2c(/C=C/c3ccc([N+](=O)[O-])o3)nc3ccccc3c2=O)c1	-2	20	89*	94*	1	-13	57*	42*
CCC(C)NC(=O)c1c(N)n(CCCOC)c2nc3ccccc3nc12 (centres undefined)	9	5	19	16	1	-4	.	.
SMILES	Calb FLC	SKKanGAS inh	CSC inhib	Mdm2 MdmX PPI	MPTP block	Beta cell apopt	Mdm2-MdmX conf	FLuc counter
C=CC[C@@H](CC/C=C/C=C/CC/C=C\[C@@H]1CSC([C@@H]2C[C@@H]2C)=N1)OC	.	.	.	56*	1	.	49*	114*
Cc1c2ccncc2c(C)c2c1[nH]c1ccccc12	.	86*	109*	98*	3	119*	92*	2
CN(CC1COc2ccccc2O1)c1nc(-c2cccnc2)nc2ccccc12 (centres undefined)	7	36	29	14	-2	-9	.	.
O=C(c1ccc(N2CCCCCC2)c([N+](=O)[O-])c1)N1CCC2(CC1)OCCO2	-10	0	41	-13	0	-9	.	.
C=CCN1C(=O)NC(=O)/C(=C/c2ccoc2)C1=O	-4	6	-10	18	3	0	.	.
c1ccc2oc(-c3ccc4c(c3)CNCc3cnnn3-4)cc2c1	.	.	.	.	2	.	.	.
C=CCNC(=S)N1Cc2ccccc2-n2nncc2C1	.	.	.	.	-1	.	.	.
COc1ccc(C2=CC(c3ccc(OC)c(OC)c3)c3c(c4ccccc4oc3=O)O2)cc1OC (centres undefined)	-3	20	54	55*	0	16	65*	66*
NCCc1ccc(OCc2ccccc2)c(OCc2ccccc2)c1	.	.	106*	92*	8	9	24	.
COC(=O)C[C@]1(C(=O)OC)CN(C#N)N(c2ccc(Cl)cc2)C12c1ccccc1-c1ccccc12	-6	-28	0	99*	-1	112*	7	.
